Results filed as inconclusive are left out. Active and inactive are the calls of the source. Unless noted, calls follow the shape of the dose curve; as a rule, active = well fitted curve in the direction sought with a large enough effect in the repeat runs; inconclusive = weak or mixed curves; inactive = no such curve, though single readings can be large; an effect the other way counts as inactive or inconclusive.
Columns and labels:
[1] = qHTS assay to identify small molecule antagonists of the thyroid receptor (TR) signaling pathway - cell viability counter screen (AID 743064); also: nearly all actives have a fitted effect of over 50% in size
Outline: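 GH3.TRE-Luc rat pituitary cells carrying a TRE-luciferase reporter were treated with compound plus 1 nM T3 (final) for 23.5 h at 37 °C. Viability was then read in the same wells by CellTiter-Fluor fluorescence after a further 30 min.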

[2] = qHTS assay to identify small molecule antagonists of the thyroid receptor (TR) signaling pathway (AID 743065); also: series mostly up to about 70 µM; nearly all actives have a fitted effect of over 55% in size
Outline: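 GH3.TRE-Luc rat pituitary cells (two TREs driving luciferase) were dosed with compound, then stimulated with 1 nM T3 (final) for 23.5 h at 37 C. ONE-Glo luminescence was the read-out, with CellTiter-Fluor fluorescence as the cytotoxicity counter-screen.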

[3] = tested on: thyroid hormone receptor (rat, GH3 cells); assay: qHTS assay to identify small molecule agonists of the thyroid receptor (TR) signaling pathway (AID 743066; calls by dose curve)
[4] = molecular target: Estrogen receptor (Homo sapiens) (UniProt P03372); assay: qHTS assay to identify small molecule antagonists of the estrogen receptor alpha (ER-alpha) signaling pathway (AID 743069; active = well fitted curve in the direction sought with a large enough effect in the signal ratio in the repeat runs, not every such curve was filed as active; the % refers to the signal ratio)
Chain of Estrogen receptor (Homo sapiens) (P03372 whole entry, looked up): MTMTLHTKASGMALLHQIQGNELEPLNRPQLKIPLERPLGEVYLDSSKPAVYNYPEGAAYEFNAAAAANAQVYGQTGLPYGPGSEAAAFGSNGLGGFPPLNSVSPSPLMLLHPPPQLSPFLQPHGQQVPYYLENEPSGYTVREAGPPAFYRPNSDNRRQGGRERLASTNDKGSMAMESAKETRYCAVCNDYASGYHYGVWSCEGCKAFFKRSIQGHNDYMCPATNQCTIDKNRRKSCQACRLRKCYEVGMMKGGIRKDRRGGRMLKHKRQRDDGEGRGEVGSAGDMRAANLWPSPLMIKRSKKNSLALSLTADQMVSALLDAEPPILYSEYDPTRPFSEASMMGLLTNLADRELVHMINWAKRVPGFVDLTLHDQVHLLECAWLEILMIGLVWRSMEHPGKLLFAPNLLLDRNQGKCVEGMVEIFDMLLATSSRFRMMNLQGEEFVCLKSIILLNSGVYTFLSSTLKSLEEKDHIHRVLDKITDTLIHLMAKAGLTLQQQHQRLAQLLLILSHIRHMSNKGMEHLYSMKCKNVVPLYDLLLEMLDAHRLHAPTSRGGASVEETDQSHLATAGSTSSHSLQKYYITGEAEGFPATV
Outline: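 HEK293 ER-alpha-UAS-bla GripTite cells, held overnight in 2% charcoal-stripped FBS, 5,000 cells/well, preincubated 4 h, then compound plus 17beta-estradiol for 18 h at 37C. Beta-lactamase read by LiveBLAzer B/G FRET substrate, 2 h at room temperature.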

[5] = qHTS assay to identify small molecule antagonists of the estrogen receptor alpha (ER-alpha) signaling pathway - cell viability counter screen (AID 743074; calls by dose curve;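 also: HEK293 cells carrying ER-alpha-UAS-bla reporter stimulated with 17beta-estradiol; nearly all actives have a fitted effect of over 45% in size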)
[6] = molecular target: Estrogen receptor (Homo sapiens) (UniProt P03372); assay: qHTS assay to identify small molecule agonists of the estrogen receptor alpha (ER-alpha) signaling pathway (AID 743075; calls by dose curve)
[7] = molecular target: Estrogen receptor (Homo sapiens) (UniProt P03372); assay: qHTS assay to identify small molecule agonists of the estrogen receptor alpha (ER-alpha) signaling pathway using the BG1 cell line (AID 743079); also: nearly all actives have a fitted effect of over 20% in size
[8] = qHTS assay to identify small molecule antagonists of the estrogen receptor alpha (ER-alpha) signaling pathway using the BG1 cell line (AID 743080; calls by dose curve;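 also: BG1 cells stimulated with 17beta-estradiol alongside compound; series mostly up to about 70 µM; nearly all actives have a fitted effect of over 25% in size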)
Outline: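 Luminescence from a 4×ERE-luciferase reporter in BG1-Luc-4E2 cells served as read-out. Cells, pre-cultured 5 days in stripped-serum phenol-red-free medium, were exposed to compound with 17beta-estradiol co-stimulation for 21.5 h at 37 C.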

[9] = qHTS assay to identify small molecule antagonists of the estrogen receptor alpha (ER-alpha) signaling pathway using the BG1 cell line - cell viability counter screen (AID 743081);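 also: compound given together with 17beta-estradiol as the ER stimulus; series mostly up to about 70 µM; nearly all actives have a fitted effect of over 45% in size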
Aromatase (Homo sapiens) = Aromatase (Homo sapiens) (UniProt P11511); assay: qHTS assay to identify aromatase inhibitors (AID 743083); also: series mostly up to about 70 µM; nearly all actives have a fitted effect of over 55% in size
Chain of Aromatase (Homo sapiens) (P11511 whole entry, looked up): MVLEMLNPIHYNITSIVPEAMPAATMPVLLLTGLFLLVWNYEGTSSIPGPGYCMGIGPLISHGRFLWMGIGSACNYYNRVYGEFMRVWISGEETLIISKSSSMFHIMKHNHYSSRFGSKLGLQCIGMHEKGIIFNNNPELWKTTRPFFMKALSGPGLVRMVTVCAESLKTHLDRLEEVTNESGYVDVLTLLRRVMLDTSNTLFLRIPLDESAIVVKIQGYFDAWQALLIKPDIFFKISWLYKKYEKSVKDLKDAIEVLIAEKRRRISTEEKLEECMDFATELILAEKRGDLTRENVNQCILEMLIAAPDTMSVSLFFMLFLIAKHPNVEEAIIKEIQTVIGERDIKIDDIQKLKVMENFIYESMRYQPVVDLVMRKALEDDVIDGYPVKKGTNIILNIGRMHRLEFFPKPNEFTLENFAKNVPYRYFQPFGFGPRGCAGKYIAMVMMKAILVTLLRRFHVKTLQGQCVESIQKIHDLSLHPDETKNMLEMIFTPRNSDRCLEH

[10] = qHTS assay to identify aromatase inhibitors - cell viability counter screen (AID 743084);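 also: cells stimulated with testosterone during compound exposure; nearly all actives have a fitted effect of over 55% in size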
[11] = molecular target: Aryl hydrocarbon receptor (Homo sapiens) (UniProt P35869); assay: qHTS assay to identify small molecule that activate the aryl hydrocarbon receptor (AhR) signaling pathway (AID 743085);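 also: HG2L7.5c1 human HepG2 liver cells with stably integrated DRE-driven firefly reporter; series mostly up to about 70 µM; nearly all actives have a fitted effect of over 15% in size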
Chain of Aryl hydrocarbon receptor (Homo sapiens) (P35869 whole entry, looked up): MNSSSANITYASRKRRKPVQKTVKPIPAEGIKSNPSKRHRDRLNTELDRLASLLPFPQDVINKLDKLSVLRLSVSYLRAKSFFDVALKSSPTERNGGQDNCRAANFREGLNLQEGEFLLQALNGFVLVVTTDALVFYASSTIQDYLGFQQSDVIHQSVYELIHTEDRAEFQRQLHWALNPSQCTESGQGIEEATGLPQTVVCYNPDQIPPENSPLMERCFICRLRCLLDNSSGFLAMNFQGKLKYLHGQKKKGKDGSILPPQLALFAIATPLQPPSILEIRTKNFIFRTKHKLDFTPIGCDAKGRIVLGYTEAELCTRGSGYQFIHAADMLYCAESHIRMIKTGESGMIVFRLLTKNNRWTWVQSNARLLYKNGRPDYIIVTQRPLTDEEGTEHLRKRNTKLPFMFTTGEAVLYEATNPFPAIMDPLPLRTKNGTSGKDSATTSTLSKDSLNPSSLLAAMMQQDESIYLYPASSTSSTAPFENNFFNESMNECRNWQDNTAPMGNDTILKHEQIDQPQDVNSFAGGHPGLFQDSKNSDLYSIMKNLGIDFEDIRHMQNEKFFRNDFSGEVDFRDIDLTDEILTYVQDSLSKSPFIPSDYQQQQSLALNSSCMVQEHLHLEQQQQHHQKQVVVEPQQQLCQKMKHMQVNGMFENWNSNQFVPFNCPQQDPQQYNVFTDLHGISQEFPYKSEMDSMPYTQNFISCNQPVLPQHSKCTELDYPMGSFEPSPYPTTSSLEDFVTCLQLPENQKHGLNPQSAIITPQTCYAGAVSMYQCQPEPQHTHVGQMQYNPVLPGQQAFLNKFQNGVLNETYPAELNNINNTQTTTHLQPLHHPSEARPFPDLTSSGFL
Outline: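 HepG2 cells (HG2L7.5c1) stably carrying a firefly luciferase reporter driven by 20 dioxin responsive elements were exposed to compound for 24 h at 37C after a 5 h settling period; luminescence rise (ONE-Glo) indicated activation.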

[12] = molecular target: Peroxisome proliferator-activated receptor gamma (Homo sapiens) (UniProt P37231); assay: qHTS assay to identify small molecule agonists of the peroxisome proliferator-activated receptor gamma (PPARg) signaling pathway (AID 743094; active = well fitted activation curve with a large enough effect in the signal ratio in the repeat runs, not every such curve was filed as active; the % refers to the signal ratio)
Chain of Peroxisome proliferator-activated receptor gamma (Homo sapiens) (P37231 whole entry, looked up): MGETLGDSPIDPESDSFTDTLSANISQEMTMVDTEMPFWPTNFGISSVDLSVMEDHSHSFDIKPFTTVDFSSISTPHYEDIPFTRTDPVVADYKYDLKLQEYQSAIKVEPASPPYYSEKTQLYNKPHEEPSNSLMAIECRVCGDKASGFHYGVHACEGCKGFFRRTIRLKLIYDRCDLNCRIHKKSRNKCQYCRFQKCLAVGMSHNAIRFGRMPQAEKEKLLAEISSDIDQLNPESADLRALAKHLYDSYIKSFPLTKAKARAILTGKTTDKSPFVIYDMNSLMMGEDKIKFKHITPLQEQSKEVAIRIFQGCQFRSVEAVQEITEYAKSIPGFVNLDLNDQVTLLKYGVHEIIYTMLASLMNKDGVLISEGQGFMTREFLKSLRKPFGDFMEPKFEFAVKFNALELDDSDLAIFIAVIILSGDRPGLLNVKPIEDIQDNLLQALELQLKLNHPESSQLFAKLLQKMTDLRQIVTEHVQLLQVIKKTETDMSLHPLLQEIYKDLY
Outline: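 Compounds dissolved in DMSO were added to PPARg UAS-bla HEK293H cells for 17 h at 37C, and reporter expression was quantified by fluorescence intensity after 1 h with LiveBLAzer B/G FRET substrate.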

[13] = molecular target: Peroxisome proliferator-activated receptor gamma (Homo sapiens) (UniProt P37231); assay: qHTS assay to identify small molecule antagonists of the peroxisome proliferator-activated receptor gamma (PPARg) signaling pathway (AID 743191; calls by dose curve; also: series mostly up to about 63 µM; nearly all actives have a fitted effect of over 30% in size)
Outline: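 GeneBLAzer PPARg UAS-bla HEK293H cells, 5 h post-plating, exposed to compounds 17 h at 37C. LiveBLAzer B/G FRET substrate added for 1 h at room temperature; beta-lactamase reporter read by fluorescence intensity.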

[14] = qHTS assay for small molecule agonists of the antioxidant response element (ARE) signaling pathway - cell viability counter screen (AID 743203; calls by dose curve; also: nearly all actives have a fitted effect of over 55% in size)
Outline: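 Following 16 hrs of compound treatment at 37C, HepG2 cells with an ARE-controlled beta-lactamase gene were lysed with CellTiter-Glo. Luminescence was read after 30 min at room temperature.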

[15] = qHTS assay for small molecule activators of the heat shock response signaling pathway - cell viability counter screen (AID 743209); also: nearly all actives have a fitted effect of over 50% in size
Outline: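 Readout: CellTiter-Glo luminescence, 30 min at room temperature. System: HSE-bla HeLa cells, 1500/well, plated overnight. Treatment: compounds in DMSO, 5 h at 37 C.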

[16] = qHTS assay to identify small molecule that activate the aryl hydrocarbon receptor (AhR) signaling pathway - cell viability counter screen (AID 743086);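 also: HepG2 liver cells carrying the AhR DRE luciferase reporter; series mostly up to about 70 µM; nearly all actives have a fitted effect of over 45% in size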
Outline: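 HepG2-AhR-luc (HG2L7.5c1) cells, 4000/well, treated 24 h at 37 C with compound; viability measured as CellTiter-Fluor fluorescence after 30 min in the same wells as the luciferase read.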

[17] = qHTS assay to identify small molecule antagonists of the peroxisome proliferator-activated receptor gamma (PPARg) signaling pathway - cell viability counter screen (AID 743194); also: nearly all actives have a fitted effect of over 55% in size
Outline: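 Cytotoxicity counter screen in PPARg-bla HEK293H cells, same wells as reporter assay. Compounds plus 50 nM rosiglitazone (final) for 17 h at 37 C, then viability read by CellTiter-Glo luminescence.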

[18] = qHTS assay for small molecule agonists of the antioxidant response element (ARE) signaling pathway (AID 743202; active = well fitted activation curve with a large enough effect in the signal ratio in the repeat runs, not every such curve was filed as active; the % refers to the signal ratio)
Outline: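 ARE-bla HepG2 cells (beta-lactamase reporter under the antioxidant response element), plated 5 hours, then exposed to compounds 16 hours at 37 C. LiveBLAzer B/G FRET substrate added for 2 hours at room temperature; fluorescence intensity read.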

[19] = qHTS assay for small molecule activators of the heat shock response signaling pathway (AID 743210; active = well fitted activation curve with a large enough effect in the signal ratio in the repeat runs, with a control signal flat, not every such curve was filed as active; the % refers to the signal ratio; also: series mostly up to about 63 µM)
Outline: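 HSE-bla HeLa cells (beta-lactamase reporter under heat shock response elements), plated overnight, then exposed to compounds 5 h at 37 C; LiveBLAzer B/G FRET substrate added, 2.5 h at room temperature, fluorescence intensity read.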

Measured: Potency

CCOc1cc(NC(C)=O)ccc1C(=O)OC
not listed: [16] | [17] | [18] | [19]
inactive: all other assays above

Cc1cccc(C)c1NC(=O)c1ccccc1C(=O)O
not listed: [7]
inactive: all other assays above

O=S(=O)(O)c1cc(O)c2ccc(Nc3ccccc3)cc2c1
not listed: [7] | [16]
inactive: all other assays above

CC(=O)Nc1cccc(C)c1
not listed: [9] | [12] | [13]
inactive: all other assays above

CC(=O)CCCCn1c(=O)c2c(ncn2C)n(C)c1=O
not listed: [4]
inactive: all other assays above

CCOC(=O)/C=C/c1ccccc1
not listed: [5] | [12] | [16] | [18] | [19]
inactive: all other assays above

CC(CO)c1ccccc1 (centres undefined)
not listed: [7] | [12]
inactive: all other assays above

Cc1nc2n(c(=O)c1CCN1CCC(c3noc4cc(F)ccc34)CC1)CCC[C@H]2O
not listed: [4]
inactive: all other assays above

Cc1cccc2nccnc12
not listed: [7] | [13] | [15]
inactive: all other assays above

On1nnc2ccccc21
not listed: [5] | [11] | [18] | [19]
inactive: all other assays above

CCOC(=O)[C@H](CCc1ccccc1)N[C@@H](C)C(=O)N1C(=O)N(C)C[C@H]1C(=O)O
not listed: [9] | [12] | [15] | [18] | [19]
inactive: all other assays above

Nc1ccc(S(=O)(=O)Nc2ccc(Cl)nn2)cc1
not listed: [11] | [18]
inactive: all other assays above

CCC(C)NC(N)=O (centres undefined)
not listed: [10] | [11] | [13] | [14] | [15]
inactive: all other assays above

O=C1c2ccccc2C(=O)N1CCl
not listed: [11] | [14]
inactive: all other assays above

C=C(C)C(=O)OCc1ccccc1
not listed: [10] | [18] | [19]
inactive: all other assays above

C[C@@H](O)[C@H]1C(=O)N2C(C(=O)O)=C(SCCN=CN)C[C@H]12
not listed: [11] | [15] | [16]
inactive: all other assays above

Source: PubChem BioAssay (Tox21)
